Reference: the antibiotic and cytotoxicity screens of Wong et al. (2023)
Out of some 39,000 compounds screened, about 3,300 (8.5%) were called active. The sample holds actives, similar compounds and a random draw of the others, so the mix is not that of the screen.

What follows are compounds tested on HepG2 (assay: cytotoxicity call (relative viability < 0.9)). Settings: 10 µM.

| Structure (SMILES) | cytotoxicity call |
| --- | --- |
| C[C@@H]1CN([C@@H](C)CO)C(=O)c2c(c3ccccc3n2C)-c2ccccc2CO[C@@H]1CN(C)C(=O)[C@H](C)c1ccccc1 | inactive |
| C[C@@H]1CN([C@@H](C)CO)C(=O)c2cccc(NC(=O)Nc3ccc(C(F)(F)F)cc3)c2O[C@H]1CN(C)C(=O)Nc1cccc2ccccc12 | active |
| Cc1ccc(S(=O)(=O)Nc2ccc3c(c2)C(=O)N([C@@H](C)CO)C[C@@H](C)[C@@H](CN(C)C(=O)Nc2ccc4c(c2)OCO4)OCCCC[C@H](C)O3)cc1 | inactive |
| C[C@@H]1CN([C@@H](C)CO)C(=O)c2cc(NC(=O)Nc3ccc(C(F)(F)F)cc3)ccc2O[C@H]1CN(C)Cc1ccccc1 | inactive |
| Cc1noc(C)c1NC(=O)Nc1ccc2c(c1)C(=O)N([C@H](C)CO)C[C@H](C)[C@@H](CN(C)S(=O)(=O)c1cn(C)cn1)O2 | inactive |
| COc1ccc(NC(=O)N(C)C[C@H]2OCCCC[C@@H](C)Oc3ccc(NC(=O)Nc4c(C)noc4C)cc3C(=O)N([C@H](C)CO)C[C@@H]2C)cc1 | inactive |
| COC(=O)c1cccc(C(=O)OC)n1 | inactive |
| C[C@@H]1CCCCO[C@@H](CN(C)S(=O)(=O)c2cn(C)cn2)[C@@H](C)CN([C@H](C)CO)C(=O)c2cc(N(C)C)ccc2O1 | inactive |
| COc1ccccc1NC(=O)N(C)C[C@@H]1Oc2cc(Br)ccc2S(=O)(=O)N([C@@H](C)CO)C[C@@H]1C | inactive |
| C[C@@H]1CCCCO[C@@H](CN(C)S(=O)(=O)c2ccc(Cl)cc2)[C@H](C)CN([C@H](C)CO)C(=O)c2cc(NC(=O)c3ccccc3)ccc2O1 | inactive |
| C[C@@H]1CN([C@H](C)CO)C(=O)Cc2cc(NS(=O)(=O)c3ccccc3)ccc2O[C@@H]1CN(C)S(C)(=O)=O | inactive |
| C[C@H](CO)N1C[C@H](C)[C@H](CN(C)C(=O)Nc2cccc3ccccc23)Oc2ccc(NC(=O)C3CCCCC3)cc2CC1=O | active |
| C[C@@H]1CN([C@@H](C)CO)C(=O)c2cc(NC(=O)Nc3ccc(C(F)(F)F)cc3)ccc2O[C@@H](C)CCCCO[C@@H]1CN(C)Cc1ccc(C(F)(F)F)cc1 | inactive |
| Cc1ccc(S(=O)(=O)Nc2ccc3c(c2)C(=O)N([C@@H](C)CO)C[C@@H](C)[C@@H](CN(C)C(=O)Nc2cccc4ccccc24)OCCCC[C@H](C)O3)cc1 | inactive |
| Cc1ccc(S(=O)(=O)N(C)C[C@H]2OCCCC[C@@H](C)Oc3ccc(NC(=O)C4CCCCC4)cc3C(=O)N([C@H](C)CO)C[C@H]2C)cc1 | inactive |
| C[C@H](CO)N1C[C@H](C)[C@@H](CN(C)C(=O)Nc2ccc(F)cc2)OCCCC[C@H](C)Oc2ccc(NC(=O)Nc3ccc(C(F)(F)F)cc3)cc2C1=O | inactive |
| C[C@H](O)C#Cc1ccc2c(c1)O[C@H](CN(C)C(=O)CN(C)C)[C@@H](C)CN([C@H](C)CO)S2(=O)=O | inactive |
| C[C@@H]1CCCCO[C@H](CN(C)S(=O)(=O)c2ccc(Cl)cc2)[C@H](C)CN([C@@H](C)CO)C(=O)c2cc(NS(=O)(=O)c3cccs3)ccc2O1 | inactive |
| C[C@H](CO)N1C[C@H](C)[C@H](CN(C)Cc2ccc(-c3ccccc3)cc2)Oc2ccc(NS(=O)(=O)c3ccccc3)cc2C1=O | inactive |
| COc1ccc(CC[C@@H](OC(=O)[C@H]2CCCCN2C(=O)Cc2ccccc2)c2cccc(OCC(=O)O)c2)cc1OC | active |

| Structure (SMILES) | cytotoxicity call |
| --- | --- |
| C[C@@H]1CN([C@H](C)CO)C(=O)c2cc(NC(=O)c3ccncc3)ccc2O[C@@H](C)CCCCO[C@H]1CN(C)S(=O)(=O)c1cn(C)cn1 | inactive |
| C[N+](C)(C)CCCCNC(=O)[C@H]1C[C@H]2C(=O)N[C@@H](CCCC[N+](C)(C)C)C(=O)N2[C@H]1c1ccc(O)cc1 | inactive |
| C[C@H](CO)N1C[C@H](C)[C@H](CN(C)Cc2ccc(Oc3ccccc3)cc2)Oc2ccc(NC(=O)Nc3cccc4ccccc34)cc2C1=O | active |
| COc1ccc2[nH]c3c(-c4cccc5ccccc45)nccc3c2c1 | inactive |
| C[C@@H]1CCCCO[C@H](CN(C)S(C)(=O)=O)[C@@H](C)CN([C@H](C)CO)C(=O)c2cc(NS(=O)(=O)c3cn(C)cn3)ccc2O1 | inactive |
| COC(=O)CCCCCCC(=O)N/N=C/[C@H](O)[C@@H](O)[C@H](O)CO | inactive |
| Cc1ccc(S(=O)(=O)Nc2cccc3c2O[C@@H](CN(C)C(=O)Nc2cccc4ccccc24)[C@@H](C)CN([C@H](C)CO)C3=O)cc1 | inactive |
| COc1ccc(NC(=O)Nc2ccc3c(c2)[C@H]2C[C@H](CC(=O)N4CCN(C)CC4)O[C@H](CO)[C@H]2O3)cc1 | inactive |
| Cc1ccc(CCSc2ccc(Cl)c(Cl)c2)cn1 | active |
| CN(C)Cc1cn(CC[C@H]2CC[C@@H](NC(=O)Cc3cccnc3)[C@@H](CO)O2)nn1 | inactive |
| COc1ccc(S(=O)(=O)Nc2ccc3c(c2)C(=O)N([C@@H](C)CO)C[C@@H](C)[C@H](CN(C)C(=O)Nc2ccccc2)OCCCC[C@@H](C)O3)cc1 | inactive |
| O=C(O)CC[C@H]1CCCCN1 | inactive |
| O=C(C[C@H]1CC[C@H]2[C@@H](COC[C@@H](O)CN2S(=O)(=O)c2ccc(F)cc2)O1)N1CCc2ccccc2C1 | inactive |
| COc1ccc(NC(=O)N(C)C[C@H]2Oc3c(NC(=O)C4CCOCC4)cccc3C(=O)N([C@@H](C)CO)C[C@@H]2C)cc1 | inactive |
| CO[C@@H]1CN(C)C(=O)c2cc(NC(=O)c3cc(C)on3)ccc2OC[C@@H](C)N(C(=O)C2CCC2)C[C@H]1C | inactive |
| COc1ccc(C[C@H](N)C(=O)N[C@H]2[C@@H](O)[C@H](n3cnc4c(N(C)C)ncnc43)O[C@@H]2CO)cc1 | active |
| C[C@@H]1CN([C@H](C)CO)C(=O)Cc2cc(NC(=O)Cc3cn(C)c4ccccc34)ccc2O[C@@H]1CN(C)Cc1ccc(Cl)c(Cl)c1 | active |
| CC(C)(C)[S@](=O)N1Cc2cc(C(=O)N3CCc4ccccc4C3)nc(-c3cccc(-c4cccnc4)c3)c2[C@@H]1CCO | inactive |
| CN1CCc2nc(C(=O)N[C@@H]3C[C@@H](C(=O)N(C)C)CC[C@@H]3NC(=O)C(=O)Nc3ccc(Cl)cn3)sc2C1 | inactive |
